Test results taken from PubChem BioAssay (NCATS).
Results filed as inconclusive are left out. Entries that show only a call come without a potency. Values without a mark were called inactive. Activity calls are given as the source filed them. Calls follow the shape of the dose curve; as a rule, active = well fitted inhibition curve with a large enough effect; inconclusive = small, poorly fitted or top-dose-only effect; inactive = no such curve, though single readings can be large or run the other way.

How the values were obtained:
[1] = system: Zika virus NS2B-NS3 protease (unlinked complex); test: Primary screen GU Rhodamine qHTS for Zika virus inhibitors: Unlinked NS2B-NS3 protease assay (AID 1347159); also: nearly all actives have a fitted effect of over 60% in size
In short: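 Enzyme 25 nM in Tris-HCl pH 8.0 + 0.01% Tween 20; compounds up to 114 microM, 15 min RT dark; + Rhod110 substrate 1.5 microM; read t0 and 15 min; delta fluorescence → % inhibition → 4-parameter Hill fit.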

[2] = system: Zika virus NS2B-NS3 protease (linked construct); test: Primary screen NINDS Rhodamine qHTS for Zika virus inhibitors (AID 1347160); also: nearly all actives have a fitted effect of over 55% in size
In short: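 Enzyme (25 nM, linked NS2B-NS3) was preincubated 15 min with compound in 10 mM Tris-HCl pH 8.0, 0.01% Tween 20. Rhodamine110 substrate (1.5 microM) was then added and fluorescence read at start and after 15 min.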

| SMILES | Potency [1] | Potency [2] |
| --- | --- | --- |
| CC1=C(CO)C(=O)O[C@@H]([C@@H](C)[C@H]2CC[C@H]3[C@@H]4C[C@H]5O[C@]56[C@@H](O)C=CC(=O)[C@]6(C)[C@H]4CC[C@]23C)C1 | inactive | inactive |
| O=C(OC1C=C(CO)C2C(OC3OC(CO)C(O)C(O)C3O)OC=CC12)c1ccc(O)cc1 (centres undefined) | inactive | inactive |
| CC1=C(C(=O)O)/C(=C\CO[C@@H]2O[C@H](CO)[C@@H](O)[C@H](O)[C@H]2O)C(OC(=O)/C=C/c2ccc(O)cc2)C1 (some centres undefined) | inactive | inactive |
| C=C1[C@@H]2CC[C@@H]3[C@@](CCC4C(C(=O)O)(C(=O)O)C[C@@H](O[C@@H]5O[C@H](CO)[C@@H](O)[C@H](O)[C@H]5OC(=O)CC(C)C)C[C@]43C)(C2)[C@H]1O (some centres undefined) | inactive | inactive |
| CCC(C)C(=O)O[C@H]1CCC=C2C=C[C@H](C)[C@H](CC[C@@H](O)C[C@@H](O)CC(=O)O)[C@H]21 (some centres undefined) | inactive | inactive |
| CC1=CC(=O)C(=C(C)C)CC2C1CCC2(C)O (centres undefined) | inactive | inactive |
| C/C1=C\CC[C@H](C)CCO[C@@H]2O[C@H](CO[C@@H]3OC[C@](O)(COC1=O)[C@H]3O)[C@@H](O)[C@H](O)[C@H]2O | inactive | inactive |
| COc1cc2c(cc1O)CC[C@H]1[C@@H]2CC[C@]2(C)[C@H](O)CC[C@@H]12 | inactive | inactive |
| O=C(O)c1cccc(S(=O)(=O)N2CCc3ccccc3C2)c1 | inactive | inactive |
| C#CCN(Cc1cc2c(=O)n(C)c(CN3CCN(C)CC3)nc2cc1Cl)c1ccc(C(=O)NCc2cccnc2)cc1 | inactive | inactive |
| CC1CC[C@]2(C(=O)O)CC[C@]3(C(=O)O)C(=CCC4[C@@]5(C)CC[C@H](O[C@@H]6O[C@H](CO)[C@@H](O)[C@H](O)[C@H]6O)C(C)(C)C5CC[C@]43C)C2C1C (some centres undefined) | inactive | inactive |
| COc1cc(/C=C/C=O)cc(OC)c1O[C@@H]1O[C@H](CO)[C@@H](O)[C@H](O)[C@H]1O | inactive | inactive |
| CCOc1ccc(NC(=S)N2CCC(C(O)(c3ccccc3)c3ccccc3)CC2)cc1 | inactive | inactive |
| C=CC1(C)C=C2CCC3C(C)(C)C(O[C@@H]4O[C@@H](CO)[C@H](O)[C@H]4O)CCC3(C)C2CC1O[C@@H]1O[C@H](C)[C@H](O)[C@H](O)[C@H]1O (some centres undefined) | inactive | inactive |
| COC(=O)c1ccccc1O[C@@H]1O[C@H](CO)[C@@H](O)[C@H](O)[C@H]1O[C@@H]1O[C@@H](C)[C@H](O)[C@@H](O)[C@H]1O | inactive | inactive |
| NC1(C(=O)NC(CCO)c2ccc(Cl)cc2)CCN(c2ncnc3[nH]ccc23)CC1 (centres undefined) | inactive | inactive |
| COC(=O)C1(C)CCC2(C(=O)O)CCC3(C)C(=CCC4C5(C)CC(O)C(OC6OCC(O)C(O)C6O)C(C)(CO)C5CCC43C)C2C1 (centres undefined) | inactive | inactive |
| COc1ccc(C2COc3cc(O)ccc3C2)c(O)c1 (centres undefined) | inactive | inactive |
| CC1(C)CC[C@]2(CO[C@@H]3O[C@H](CO)[C@@H](O)[C@H](O)[C@H]3O)[C@@H](O)C[C@]3(C)C(=CCC4[C@@]5(C)CC[C@H](O[C@@H]6O[C@H](CO[C@@H]7O[C@H](CO[C@@H]8OC[C@@H](O)[C@H](O)[C@H]8O)[C@@H](O)[C@H](O)[C@H]7O)[C@@H](O)[C@H](O)[C@H]6O)C(C)(C)C5CC[C@]43C)[C@@H]2C1 (some centres undefined) | inactive | inactive |
| C[C@@H]1O[C@@H](O[C@H]2[C@H](O)[C@@H](O)[C@H](OC3CCC4(C)C5CCC(C)(C(CO)OC6OC(CO)C(O)C(O)C6O)CC5=CCC4C3(C)C)O[C@@H]2CO)[C@H](O)[C@H](O)[C@H]1O (some centres undefined) | inactive | inactive |
| C[C@H]1O[C@@H](O[C@H]2CC[C@@]3(C)C(CC[C@]4(C)C3CC=C3C5CC(C)(C)CC[C@]5(C(=O)O)CC[C@]34C(=O)O)C2(C)C)[C@H](O)[C@@H](O)[C@@H]1O (some centres undefined) | inactive | inactive |
| CC1(C)CC[C@]2(C(=O)O[C@@H]3O[C@H](CO)[C@@H](O)[C@H](O)[C@H]3O)CC[C@]3(C)C(=CCC4[C@@]5(C)CC[C@H](O[C@@H]6O[C@H](C(=O)O)[C@@H](O)[C@H](O)[C@H]6O)[C@@](C)(CO)C5CC[C@]43C)C2C1 (some centres undefined) | inactive | inactive |
| CC12CCC(OC3OC(CO)C(O)C(OC4OC(CO)C(O)C(O)C4O)C3O)CC1=CCC1C2CCC2(C)/C(=C3/COC(=O)C3)CCC12O (centres undefined) | inactive | inactive |
| CCNC(=O)Nc1ncc(-c2cc(-c3c(C)cc(OC)cc3C)nc(-c3cnccn3)n2)s1 | inactive | inactive |
| CC(C)c1nc(-c2ccc(NC(=O)Nc3cccc(C(F)(F)F)c3)c3ccccc23)c2c(N)nccn12 | inactive | inactive |
| Cc1cccc(C)c1-n1c(=O)c2cnc(Nc3ccc(N4CCN(C)CC4)cc3)nc2n2c3ccccc3nc12 | inactive | inactive |
| C[C@@H]1O[C@@H](O[C@H]2[C@@H](OC(=O)[C@]34CCC(C)(C)CC3C3=CCC5[C@@]6(C)C[C@H](O)[C@H](O[C@@H]7O[C@H](C(=O)O)[C@@H](O)[C@H](O)[C@H]7O)[C@@](C)(C(=O)O)C6CC[C@@]5(C)[C@]3(C)CC4)OC[C@H](O)[C@@H]2O)[C@H](O)[C@H](O)[C@H]1O[C@@H]1OC[C@@H](O)[C@H](O)[C@H]1O (some centres undefined) | inactive | inactive |
